# CBX7 inh – blocks human CBX7 binding to H3K27me3 peptide | normalised signal (fraction of DMSO) (test concentration not listed) | AID 1224903 | 1.1% of 66,000 active | AlphaScreen His6-CBX7 / biotin-H3K27me3 peptide binding; stronger effect = lower value; in the data active = normalised signal below about 0.5
# Target sequence (O95931 whole entry, looked up): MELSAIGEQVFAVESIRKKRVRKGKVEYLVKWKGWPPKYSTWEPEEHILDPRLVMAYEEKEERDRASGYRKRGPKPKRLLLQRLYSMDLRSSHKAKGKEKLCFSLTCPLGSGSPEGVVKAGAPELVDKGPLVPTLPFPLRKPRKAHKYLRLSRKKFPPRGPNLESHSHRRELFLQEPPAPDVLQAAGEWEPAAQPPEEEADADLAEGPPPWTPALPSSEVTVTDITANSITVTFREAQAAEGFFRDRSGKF
# An asterisk follows results filed as active; ! = repeats disagree. Many of the other results were omitted from the sample, so hits are more common in it than they were.
SMILES,CBX7 inh
COC(=O)c1c[nH]n2c(=O)c(Cc3cccc(C)c3)c(C)nc12,1.1
CCOC(=O)c1cnc2ccc(C)cc2c1Nc1ccc(N2CCCCC2)cc1,0.278*
Cc1cccc(C)c1Nc1c(-c2ccccn2)nc2c(C)cccn12,0.871
O=C1CC(c2ccc(Cl)cc2)CC2=C1C(c1cccnc1)Nc1ccccc1N2 (stereo not given),0.922
COC(=O)c1c[nH]n2c(NC3CCCCCC3)c(-c3ccc(C)cc3)nc12,0.427*
Cc1ccc(NC(=O)C2CCN(S(=O)(=O)c3cnc[nH]3)CC2)c(Cl)c1,1.09
CC(=O)N1CCC(N(C(=O)Nc2ccc(C)c(C)c2)C2CCCCCC2)CC1,1.11
COc1ccccc1Nc1nc(-c2c(C)nc3sccn23)cs1,0.317*
Cc1cccn2c(Nc3ccc(C(C)C)cc3)c(-c3ccccn3)nc12,0.262*
COc1ccc(CNC(=O)CN2N=C(c3ccccc3)CCC2=O)cc1,1
O=C(O)CCNc1c(C(=O)O)cnc2ccccc12,0.98
COc1ccc(-n2cnc3cc(NCc4cccc(OC)c4OC)ccc32)cc1,0.198*
CCN(CCCNC(=O)c1cn(C)c(=O)c2c1c1ccccc1n2C)c1cccc(C)c1,0.963
Cc1nc2sccn2c1-c1csc(Nc2ccccc2)n1,0.741
Cc1nc2ccccn2c1-c1csc(Nc2ccc(Br)cc2Br)n1,0.795
CN(c1ccccc1)S(=O)(=O)c1ccc(C(=O)Nc2nnc(-c3cccs3)o2)cc1,0.983
Cc1cc(C)c(OCC(O)Cn2cnc3ccccc32)c(C)c1 (stereo not given),0.482*
c1ccc(CNC2CCCc3c2[nH]c2ccc(-c4ccccc4)cc32)cc1 (stereo not given),0.669
Cc1nc2c(C(=O)NC3CCCC3)c[nH]n2c(=O)c1Cc1ccc(F)cc1Cl,0.976
Cc1cccc(-c2cc(C(=O)NCc3ccc(Cl)cc3)c3ccccc3n2)c1,1.19
COc1ccc(NC(=O)c2cc(C)on2)c(OC)c1,1.05
COc1ccc(Cl)cc1-c1nc(-c2nonc2N)no1,0.98
Cc1nc2cc(-c3ccccc3)nn2c(C)c1CCC(=O)NC(C)c1cccs1 (stereo not given),1.15
CCOc1ccc2nc(C)cc(Nc3ccc(N(C)C)cc3)c2c1,0.699
Cc1c(NC(=O)c2ncn[nH]2)cccc1-c1nc2cc(Cl)ccc2o1,0.124*
SMILES,CBX7 inh
Cc1nc(Nc2ccccc2F)c2c(C)c(C)sc2n1,0.474*
CCCCNC(=O)c1c[nH]c2ccc(S(=O)(=O)Nc3cccc(C(F)(F)F)c3)cc2c1=O,0.913
COc1ccc(CCNc2oc(COc3ccc(Cl)cc3)nc2C#N)cc1OC,0.954
CCCCN(C)CCCNC(=O)Cn1nc(-c2ccccc2)ccc1=O,1.02
Cc1c(C(=O)Nc2cccc(C(F)(F)F)c2)sc2ncn(CC(=O)N3CCCCC3C)c(=O)c12 (stereo not given),1.11
Cn1cnc2cc(NCc3cccc(Br)c3)ccc21,0.851
CC1CCN(Cc2cc(Cn3ccnc3)c3cccnc3c2O)CC1,0.00606*
CCC1CCCCN1S(=O)(=O)c1ccc(C(=O)Nc2nnc(-c3cccs3)o2)cc1 (stereo not given),0.908
CCCN1CCCc2cc(CN(CCCN3CCOCC3)C(=O)Nc3ccc(CC)cc3)ccc21,0.523
COCc1nnc(NC(=O)c2ccc(S(=O)(=O)N3CC(C)OC(C)C3)cc2)o1 (stereo not given),0.673
CCOC(=O)c1oc2ccccc2c1NC(=O)c1ccc(S(=O)(=O)N(C)C2CCCCC2)cc1,1.09
COc1cc2c(cc1OC)-c1nnc(-c3ccc(Br)cc3)n1C(C)(C)C2,0.991
CS(=O)(=O)CC[C@@H](C(=O)Nc1cccc(F)c1)N1Cc2ccccc2C1=O,1.09
Cc1cc2nc(-c3ccc(NC(=O)c4cccc(F)c4)cc3)oc2cc1C,0.878
CCOC(=O)c1cnc2ccc(OCC)cc2c1N1CCCCCC1,1.11
O=C(NCCC1=CCCCC1)c1cccc(NC2=NC3CS(=O)(=O)CC3S2)c1 (stereo not given),1.02
CC1CC(C)CN(S(=O)(=O)c2ccc(C(=O)Nc3nnc(-c4ccc(Cl)s4)o3)cc2)C1 (stereo not given),0.395*
O=C(CCCN1C(=O)CSc2ncccc21)NCC1CCCO1 (stereo not given),0.988
CNS(=O)(=O)c1cc(-c2nnc(OC)c3ccccc23)ccc1C,0.82
CC(C)OCCCN1C(=O)Cn2cccc2C1C(=O)NC1CCCCC1 (stereo not given),1.02
CC(=O)Nc1ccc(Nc2nc(-c3c(C)nc4ccccn34)cs2)cc1,0.953
Cc1cccc2nc(-c3ccccn3)c(Nc3ccccc3)n12,0.00532*
Cc1ccc(CNC(=O)CCCCCn2c(=O)c3sccc3n(Cc3cccc(C)c3)c2=O)cc1,0.946
CCSc1nnc(-c2ccc3[nH]c(C)c(C)c3c2)n1-c1ccccc1,0.936
COc1ccc(OC)c(Nc2nc(-c3sc(NC(C)=O)nc3C)cs2)c1,0.652
SMILES,CBX7 inh
Cc1ccccc1NC(=O)c1cnc(Nc2nc3ccccc3o2)nc1C,0.167*
CCn1c(C(=O)N2CCCC(C(=O)N3CCN(c4cccc(C)c4)C(C)C3)C2)cc2sccc21 (stereo not given),0.599
Cc1[nH]c2ccc(OCc3ccccc3)cc2c1CCNC(=O)c1cccc(Br)c1,0.65
CC1CCN(S(=O)(=O)c2ccc3[nH]c(=O)cc(C(=O)NCCN(C)Cc4ccccc4)c3c2)CC1,0.947
CCN(CCCNC(=O)Cc1cn(C)c2ccccc12)c1cccc(C)c1,0.316*
CCN(CC)c1ccc(NC2c3ccccc3C(=O)N2c2ccc(Cl)cn2)c(C)c1 (stereo not given),0.065*
CCCCCCCOc1ccc(-c2ccc(C#N)cc2)cc1,1.47
CCCCOc1ccc(-c2nc3c(C(=O)OC)c[nH]n3c2NC2CCCCC2)cc1,0.187*
Cc1ccc2nc(NS(=O)(=O)c3ccc(Cl)cc3)c(NCCO)nc2c1,1.08
CC(=O)Nc1cccc(N2C(=O)CC(Cc3ccc(Cl)cc3)C2=O)c1 (stereo not given),1.06
CCCn1cc(C2CC(=O)N(c3ccccc3C)C2=O)c2ccccc21 (stereo not given),0.464*
COc1ccc(N2CCC(CNC(=O)Nc3ccccc3)C2)cc1 (stereo not given),0.766
COc1ccc(Nc2cc(C(=O)NCC3COc4ccccc4O3)c3ccccc3n2)c(OC)c1 (stereo not given),0.622
CC1CC(C)CN(S(=O)(=O)c2ccc(C(=O)Nc3nnc(-c4cccs4)o3)cc2)C1 (stereo not given),0.877
CN(C)CCCN1C(=O)CCCCc2sc3c(c21)CCCC3,1.04
Cc1ccc(CN2C(=O)c3ccccc3C2C(=O)NCCCN2CC(C)CC(C)C2)cc1 (stereo not given),0.998
CCOC(=O)c1cnc2c(C)cccc2c1Nc1ccc(C)c(Cl)c1,1.13
CCOC(=O)c1ccc(Nc2nc3nonc3nc2N2CCC(Cc3ccccc3)CC2)cc1,0.807
CCCOc1cccc(-c2cc(C(=O)O)c3ccccc3n2)c1,1.11
CCCCNS(=O)(=O)c1ccc2c(c1)CCN2C(C)=O,0.803
CC1CCCCC1NC(=O)CNc1ccccc1-c1nc2ccccc2[nH]c1=O (stereo not given),1.01
O=C(Nc1nc2c(Cl)cccc2s1)c1ccc(S(=O)(=O)N2CCCC2)cc1,1.04
COc1ccc2c(c1)c(CC(=O)Nc1ccccn1)c(C)n2C(=O)c1ccc(Cl)cc1,0.414*
Cc1cc(C)cc(OCC(=O)Nc2ccc3oc(-c4ccncc4)nc3c2)c1,0.934
CC1CCN(S(=O)(=O)c2ccc(NC(=O)c3ccc(C(C)(C)C)cc3)cc2)CC1,1.07
CC1CCC(NC(=O)Cn2nc(-c3ccccc3)c3cc(Cl)ccc32)CC1 (stereo not given),1.01
COc1ccc(OCc2nc(C#N)c(N3CCCC3)o2)cc1,0.859
COC(=O)c1c[nH]n2c(NC3CCC(C)CC3)c(-c3cccc(F)c3)nc12 (stereo not given),0.331*
COc1cc(Nc2nc(-c3ccccc3)cs2)c(OC)cc1Cl,0.751
CN(C1CCCCC1)S(=O)(=O)c1ccc(C(=O)Nc2nc(-c3ccncc3)cs2)cc1,0.961

# Assay outcomes (PubChem BioAssay)
